Experimental data published in PubChem BioAssay (Tox21).
Results filed as inconclusive are left out. A number with no mark means an inactive call. Calls of active or inactive are those of the source. The call rests on the fitted dose curve; in most records, active means well fitted activation curve with a large enough effect in the signal ratio in the repeat runs (not every such curve was filed as active); inconclusive means weak or mixed curves; inactive means flat fitted curve, though single readings scatter; the % refers to the signal ratio.

Experiment: qHTS assay to identify small molecule agonists of H2AX (AID 1224845)
Settings: CHO-K1 phospho-H2AX Ser139 HTRF, 3 h; series mostly up to 154 µM
From the text: National Center for Advancing Translational Sciences [NCATS]
NIH Chemical Genomics Center [NCGC]
U.S. Environmental Protection Agency [EPA]
National Institutes of Environmental Health Sciences [NIEHS]
National Toxicology Program [NTP]
U.S. Food and Drug Administration [FDA]
HTRF phospho-H2AX (Ser139) assay (Cisbio Bioassays, US) enables the quantitative detection of the histone variant H2AX when phosphorylated on serine 139. When double-stranded DNA breaks, either by ionizing radiation or endogenous physiological processes, H2AX becomes phosphorylated at Ser139. This phospho-Ser139 serves as a sensitive biomarker for the detection of such breaks, localizing the site of DNA repair. So, HTRF phospho-H2AX Ser139 is a pertinent assay to study genome stability, the cell cycle, DNA repair, and it serves as a biomarker for cancer, and to understand aging. Wild type CHO-K1 cells were used to identify the inducers of Phospho-H2AX Ser 139 from the Tox21 10K compound collections.
Tox21 Assay Protocol Summary:
The CHO-K1 cells suspended in culture medium containing 10% FBS were dispensed at 1000 cells/ 3 ul/well in 1536-well white wall/solid bottom plates (Greiner Bio-One North America, NC) using a Multidrop Combi (Thermo Fisher Scientific Inc., Waltham, MA). After the assay plates were incubated at 37C overnight, 23 nl of compounds at 15 concentrations (from 5-48 columns) or positive control (from 1 to 4 columns) were transferred to the assay plates using a Pintool station (Wako, San Diego, CA) into each well resulting in a final DMSO concentration of 0.76%. After 3hr incubation at 37C, 1 uL/well Supplemented Lysis buffer (diluted 100 fold blocking reagent in lysis buffer) (HTRF Phospho-H2A.X (S139) Assay kit from Cisbio US Inc., Bedford, MA) was added using a Flying Reagent Dispenser (FRD) (Aurora Discovery, CA). After 10sec spin at 1000 rpm in a plate centrifuge, the assay plates were incubated at room temperature for 30 min. Then followed by the addition of 1 uL/well detection buffer (containing a mixture of two antibodies, one labeled with cryptate, Anti pH2AX (S139)-K and another labeled with d2, Anti H2AX-d2) using FRD. After incubation at room temperature for 24 hr, the time resolved fluorescence at excitation 320 nm and emissions at 665 nm and 620 nm was measured using an Envision plate reader (PerkinElmer, Waltham, MA).
On the % scale 0 is the no-effect control and ±100 the full control effect.

Question: For CCC1(c2ccccc2)CCC(=O)NC1=O (stereo not given), which outcome is on record?
Answer: Its outcome is “inactive”.

Question: For CCc1cc(OC)c(C[C@H](C)N)cc1OC, which outcome is on record?
Answer: The outcome was “inactive”.

Question: Which outcome does the source give for CCCCCCC1CCOC1=O (stereo not given) here?
Answer: Its outcome is “inactive”.

Question: Which activation (H2AX phosphorylation) does the source give for Cc1ccc2c(c1)C1CN(C)CCC1N2 (stereo not given) here?
Answer: The activation (H2AX phosphorylation) was -0.451% [at 31.6 µM].

Question: For CCN[C@@H](C)Cc1cccc(C(F)(F)F)c1, which outcome is on record?
Answer: The outcome was “inactive”.

Question: For Nc1c(Cl)c(F)nc(OCC(=O)O)c1Cl, which outcome is on record?
Answer: The outcome was “inactive”.

Question: With O=C(Cl)C(Cl)(Cl)Cl as the compound, how does the outcome read?
Answer: Its outcome is “inactive”.

Question: Which outcome does the source give for Cn1c(N)nc2c3cccnc3ccc21 here?
Answer: The outcome was “inactive”.

Question: For CCOC1Oc2ccc(OS(C)(=O)=O)cc2C1(C)C (stereo not given), which outcome is on record?
Answer: Its outcome is “inactive”.

Question: Which outcome does the source give for Cc1cc(OC(=O)N(C)C)nn1C(=O)N(C)C here?
Answer: Its outcome is “inactive”.

Question: For N#CN, which outcome is on record?
Answer: Its outcome is “inactive”.

Question: With CC(C)C(C)(N)C#N (stereo not given) as the compound, how does the outcome read?
Answer: Its outcome is “inactive”.

Question: With NNCc1ccccc1 as the compound, how does the outcome read?
Answer: The outcome was “inactive”.

Question: For COC1=CC(=O)O[C@@H](/C=C/c2ccccc2)C1, which outcome is on record?
Answer: Its outcome is “inactive”.

Question: Which outcome does the source give for CCOC(=O)Nc1cccc(OC(=O)Nc2ccccc2)c1 here?
Answer: Its outcome is “inactive”.

Question: With C[C@]12C=CC(=O)C=C1CC[C@@H]1[C@@H]2CC[C@@]2(C)[C@H]1CC[C@]2(C)O as the compound, how does the outcome read?
Answer: Its outcome is “inactive”.

Question: Which outcome does the source give for O=c1[nH]c2ccccc2o1 here?
Answer: The outcome was “inactive”.

Question: With CCCC(C)(COC(N)=O)COC(N)=O as the compound, how does the outcome read?
Answer: The outcome was “inactive”.

Question: With Oc1ccc2c3c1O[C@H]1[C@@H](O)C=C[C@H]4[C@@H](C2)NCC[C@@]341 as the compound, how does the outcome read?
Answer: The outcome was “inactive”.

Question: For NNC(N)=O, which outcome is on record?
Answer: Its outcome is “inactive”.

Question: For C(COCC1CO1)OCC1CO1 (stereo not given), which outcome is on record?
Answer: Its outcome is “inactive”.

Question: Which outcome does the source give for C=C1CC[C@@]2(O)[C@H]3Cc4ccc(O)c5c4[C@@]2(CCN3CC2CC2)[C@H]1O5 here?
Answer: The outcome was “inactive”.

Question: With N#CC(Br)(Br)C(N)=O as the compound, how does the outcome read?
Answer: The outcome was “inactive”.

Question: With CC(C)(O)C(Cl)(Cl)Cl as the compound, how does the outcome read?
Answer: The outcome was “inactive”.

Question: With NCCOS(=O)(=O)O as the compound, how does the outcome read?
Answer: Its outcome is “inactive”.

Question: Which outcome does the source give for CCC(=O)OC1(c2ccccc2)CCN(C)CC1 here?
Answer: Its outcome is “inactive”.

Question: With CCC1(CC)C(=O)C=CNC1=O as the compound, how does the outcome read?
Answer: The outcome was “inactive”.

Question: Which outcome does the source give for CCN[C@H](C)Cc1cccc(C(F)(F)F)c1 here?
Answer: Its outcome is “inactive”.

Question: For Cc1ccc(-c2nc3ccc(C)cn3c2CC(=O)N(C)C)cc1, which outcome is on record?
Answer: The outcome was “inactive”.

Question: For O=C(Cl)/C=C/C(=O)Cl, which outcome is on record?
Answer: The outcome was “inactive”.

Question: Which outcome does the source give for OP(O)c1ccccc1 here?
Answer: The outcome was “inactive”.

Question: With CN(C)C(=O)Oc1cc(OC(=O)N(C)C)cc(C(O)CNC(C)(C)C)c1 (stereo not given) as the compound, how does the outcome read?
Answer: The outcome was “inactive”.

Question: With CNC(=O)O/N=C(/CSC)C(C)(C)C as the compound, how does the outcome read?
Answer: The outcome was “inactive”.

Question: Which outcome does the source give for COc1ccccc1OC here?
Answer: Its outcome is “inactive”.

Question: With BrCc1ccc(Br)cc1 as the compound, how does the outcome read?
Answer: The outcome was “inactive”.

Question: Which outcome does the source give for CCC(=O)c1ccc(Cl)cc1 here?
Answer: The outcome was “inactive”.

Question: With CCN(CCO)CCO as the compound, how does the outcome read?
Answer: The outcome was “inactive”.

Question: Which outcome does the source give for CC(C)(C)NC[C@H](O)c1ccc(O)cc1Cl here?
Answer: Its outcome is “inactive”.

Question: With C[C@H]1CCCC(=O)CCC/C=C/c2cc(O)cc(O)c2C(=O)O1 as the compound, how does the outcome read?
Answer: The outcome was “inactive”.

Question: For CC[C@H](O)C(C[C@H](C)N(C)C)(c1ccccc1)c1ccccc1, which outcome is on record?
Answer: Its outcome is “inactive”.
